Results filed as inconclusive are left out. The source made the active and inactive calls. Unless noted, calls come from the whole dose curve; as a rule, active = well fitted curve in the direction sought with a large enough effect; inconclusive = small, poorly fitted or top-dose-only effect, or another doubt; inactive = no such curve, though single readings can be large; an effect the other way counts as inactive or inconclusive.
Key:
OV90 = test: Primary qHTS to identify gynecologic anti-cancer compounds using libraries of approved drugs and bioactive compounds (AID 1345084); settings: Gynecologic cancer cell panel viability, ATPlite luminescence, 48 h; series mostly up to 57.5 µM; note: nearly all actives have a fitted effect of over 55% in size; note: potency is the fitted concentration of half-maximal effect
In short: (§1)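 ATP-based viability (ATPlite), 1,000 cells/well, 16 h pre-incubation, 48 h compound at 37 C, 5% CO2, 15 min RT before read.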

PA-1 = test: as above; settings: Gynecologic cancer cell panel viability, ATPlite luminescence, 48 h; series mostly up to 57.5 µM
In short: as §1

SKOV3 = test: as above; settings: Gynecologic cancer cell panel viability, ATPlite luminescence, 48 h; series mostly up to 57.5 µM
In short: as §1

Tov-21-G = test: as above; settings: Gynecologic cancer cell panel viability, ATPlite luminescence, 48 h; series mostly up to 57.5 µM
In short: as §1

Tov112D = test: as above; settings: Gynecologic cancer cell panel viability, ATPlite luminescence, 48 h; series mostly up to 57.5 µM
In short: as §1

[1] = qHTS assay to identify inhibitors of the type 1 interferon - major histocompatibility complex class I in skeletal muscle: Counter screen cell viability and HiBit confirmation (AID 1347412); settings: iHSKM muscle cells + IFN-b, HiBiT or CellTiter-Glo, 24 h; for activity change, negative = inhibition: at 45.9 µM (top of the series); note: potency is the fitted concentration of half-maximal effect; for activity change, negative = inhibition: % is set by controls: 0 for no effect and ±100 for the full control effect; for all read-outs here: nearly all actives have a fitted effect of over 60% in size
In short: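 Myoblasts (C25cl48, HLA-B HiBiT) seeded in medium without dexamethasone, IFN-b 4 ng/ml added except unstimulated columns; 1 hr later compounds pinned (12-pt 1:3, top 46 uM final). Incubated 24 hrs, lysed 10 min, luminescence measured.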

[2] = target: Nuclear receptor subfamily 1 group I member 2 (Rattus norvegicus) (UniProt Q9R1A7); test: qHTS assay for small molecule activators of the rat pregnane X receptor (rPXR) signaling pathway (AID 651751; call rule not given here; note: 0% is about no effect); settings: rPXR reporter cells, luciferase (One-Glo), 24 h
Chain of Nuclear receptor subfamily 1 group I member 2 (Rattus norvegicus) (Q9R1A7 whole entry, looked up): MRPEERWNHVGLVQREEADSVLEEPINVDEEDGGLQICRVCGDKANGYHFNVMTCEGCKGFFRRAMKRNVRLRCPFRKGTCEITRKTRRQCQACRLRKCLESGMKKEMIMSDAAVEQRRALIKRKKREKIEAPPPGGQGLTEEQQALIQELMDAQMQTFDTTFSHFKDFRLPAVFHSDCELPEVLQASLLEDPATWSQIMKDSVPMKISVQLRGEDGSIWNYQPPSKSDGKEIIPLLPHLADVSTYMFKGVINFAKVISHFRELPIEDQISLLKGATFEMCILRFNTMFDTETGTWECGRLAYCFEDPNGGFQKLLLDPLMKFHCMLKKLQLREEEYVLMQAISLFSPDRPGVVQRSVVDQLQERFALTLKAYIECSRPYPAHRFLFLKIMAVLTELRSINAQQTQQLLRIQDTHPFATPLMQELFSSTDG

[3] = qHTS assay for small molecule activators of the human pregnane X receptor (PXR) signaling pathway (AID 720659; call rule not given here; note: 0% is about no effect)
astro = test: Drug repurposing screens with cells derived from glioblastoma tumor samples (AID 1345199); settings: viability, ATP luminescence, 48 h; series mostly up to 45.9 µM; note: nearly all actives have a fitted effect of over 40% in size; note: potency is the fitted concentration of half-maximal effect; for activity, negative = cell killing: % is set by controls: 0 for no effect and ±100 for the full control effect
In short: (§2)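 Four patient lines of CD133+ GBM neurospheres were screened at several concentrations; hits were retested in those lines plus three slower-growing GBM lines, using 48-hour treatment and ATP-based viability.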

[4] = as above; settings: GBM patient neurospheres viability, ATP luminescence, 48 h
In short: as §2

C#Cc1cccc(Nc2ncnc3cc(OC)c(OCCCCCCC(=O)NO)cc23)c1
inactive: activity change, negative = inhibition ([1]; Viability) -17%
active: Potency (OV90) 5.62 µM | Potency (PA-1) 5.01 µM | Potency (SKOV3) 8.91 µM | Potency (Tov-21-G) 10 µM | Potency (Tov112D) 7.08 µM | Potency ([1]; HiBiT) 2.49 µM

COc1ccc2c(OCc3nnc4ccc(-c5ccccc5)nn34)ccnc2c1
inactive: Potency (OV90) | Potency (PA-1) | Potency (Tov-21-G) | Potency (Tov112D)

Cc1ccc(C(=O)Nc2ccc(CN3CCN(C)CC3)c(C(F)(F)F)c2)cc1C#Cc1cnc2cccnn12
active: Potency (OV90) 15.8 µM | Potency (PA-1) 8.91 µM | Potency (SKOV3) 10 µM | Potency (Tov-21-G) 7.08 µM | Potency (Tov112D) 7.94 µM | Potency ([1]; HiBiT) 6.25 µM | Potency ([1]; Viability) 15.7 µM

Cn1c(CNc2ccc(C(=N)N)cc2)nc2cc(C(=O)N(CCC(=O)O)c3ccccn3)ccc21
inactive: Potency (OV90) | Potency (PA-1) | Potency (SKOV3) | Potency (Tov-21-G) | Potency (Tov112D)

Nc1nc(NCCNc2ncc(-n3ccnc3)c(-c3ccc(Cl)cc3Cl)n2)ccc1[N+](=O)[O-]
active: Potency ([1]; HiBiT) 15.7 µM
inactive: Potency (OV90) | Potency (PA-1) | Potency (SKOV3) | Potency (Tov-21-G) | Potency (Tov112D) | activity change, negative = inhibition ([1]; Viability) -15.1%

Cc1cn(-c2cc(NC(=O)c3ccc(C)c(Nc4nccc(-c5cccnc5)n4)c3)cc(C(F)(F)F)c2)cn1
active: Potency (PA-1) 12.6 µM
inactive: Potency (OV90) | Potency (Tov-21-G) | Potency (Tov112D)

CC(C)(O)CCc1ccc(OCc2cc(-c3cccc(OC(F)F)c3)c3ncccc3c2)cc1
inactive: Potency (OV90) | Potency (PA-1) | Potency (Tov-21-G) | Potency (Tov112D)

Nc1nccc(Oc2ccc(NC(=O)c3c[nH]cc(-c4ccc(F)cc4)c3=O)cc2F)c1Cl
inactive: Potency (OV90) | Potency (PA-1) | Potency (Tov-21-G) | Potency (Tov112D) | activity change, negative = inhibition ([1]; Viability) 1.85%

CN(C)Cc1c(C(=O)NCCOc2ccc(C(=O)NO)cc2)oc2ccccc12
inactive: activity change, negative = inhibition ([1]; Viability) -5.27%
active: Potency (OV90) 1.58 µM | Potency (PA-1) 1 µM | Potency (SKOV3) 7.08 µM | Potency (Tov-21-G) 7.94 µM | Potency (Tov112D) 3.16 µM | Potency ([1]; HiBiT) 0.787 µM

Cn1cc(-c2ccncc2)c(-c2ccc(OCc3ccc4ccccc4n3)cc2)n1
inactive: Potency (OV90) | Potency (PA-1) | Potency (Tov-21-G) | Potency (Tov112D)

CN(C)CC(C)(C)CNc1nn2c(-c3ccccc3)nnc2cc1C1CCC1
inactive: Potency (OV90) | Potency (PA-1) | Potency (Tov-21-G) | Potency (Tov112D)

O=C(O)CCCc1c[nH]c2ccccc12
inactive: Potency (OV90) | Potency (PA-1) | Potency (SKOV3) | Potency (Tov-21-G) | Potency (Tov112D) | max response [2] -0.908% | outcome [3]

COc1ccc(-n2nc(C(N)=O)c3c2C(=O)N(c2ccc(N4CCCCC4=O)cc2)CC3)cc1
inactive: Potency (OV90) | Potency (PA-1) | Potency (SKOV3) | Potency (Tov-21-G) | Potency (Tov112D)

C=CC(=O)Nc1cc2c(Nc3ccc(F)c(Cl)c3)ncnc2cc1OCCCN1CCOCC1
active: Potency (SKOV3) 3.16 µM | Potency (astro) 11.2 µM | Potency ([1]; HiBiT) 15.7 µM
inactive: Potency (OV90) | Potency (PA-1) | Potency (Tov112D) | activity change, negative = inhibition ([1]; Viability) -26.8%

C=CC(=O)Nc1cccc(Oc2nc(Nc3ccc(N4CCN(C)CC4)cc3)ncc2Cl)c1
active: Potency (PA-1) 8.91 µM | Potency (SKOV3) 3.16 µM | Potency (Tov-21-G) 8.91 µM | Potency (Tov112D) 5.62 µM | Potency ([1]; HiBiT) 22.2 µM
inactive: Potency (OV90)

Clc1ccc2ncc(-c3cccc(NC4CNC4)n3)n2c1
inactive: Potency (OV90) | Potency (PA-1) | Potency (SKOV3) | Potency (Tov-21-G) | Potency (Tov112D)

COC(=O)C1=C(C)NC(C)=C(C(=O)OCCN2CCN(C(c3ccccc3)c3ccccc3)CC2)C1c1cccc([N+](=O)[O-])c1 (stereo not drawn)
active: Potency ([4]; tumour line A) 3.16 µM | Potency ([4]; tumour line C) 16.4 µM | Potency ([4]; tumour line D) 15.8 µM
inactive: Potency (OV90) | Potency (Tov-21-G) | Potency (Tov112D) | activity, negative = cell killing ([4]; at 45.9 µM (top of the series), tumour line B) -14.4% | Potency (astro)

COc1cccc2c(NCc3ccccc3)nc(-n3c(N)nc4ccccc43)nc12
active: Potency (OV90) 25.1 µM | Potency ([1]; HiBiT) 12.5 µM | Potency ([1]; Viability) 17.6 µM

Cn1c2ccccc2c2c3c(c4c5ccccc5n(CCC#N)c4c21)CNC3=O
inactive: Potency (OV90) | Potency (Tov112D)
active: Potency (SKOV3) 17.8 µM

COc1cc(-c2nn(C3CCC(N4CCN(C(C)=O)CC4)CC3)c3ncnc(N)c23)ccc1NC(=O)c1cc2ccccc2n1C (stereo not drawn)
inactive: Potency (OV90) | Potency (SKOV3) | Potency (Tov112D)

CN1CCN(Cc2ccc(NC(=O)Nc3ccc(Oc4cc(NC(=O)C5CC5)ncn4)cc3)cc2C(F)(F)F)CC1
active: Potency (OV90) 0.631 µM | Potency (PA-1) 0.794 µM | Potency (Tov112D) 0.708 µM | Potency ([1]; HiBiT) 0.442 µM
inactive: activity change, negative = inhibition ([1]; Viability) 13.9%

Cc1c(C)n(Cc2ccc(-c3ccccc3C(=O)O)cc2)c2ccc(C(=O)N[C@@H](C)c3ccc([N+](=O)[O-])cc3)cc12
inactive: Potency (OV90) | Potency (Tov-21-G) | Potency (Tov112D)

From PubChem BioAssay (NCATS)
